# In PubChem BioAssay (NCATS):
# Several values for one entry are separate records, joined by “and”; a condition that tells them apart may be missing. Equal entries are not always repeated. Records with an inconclusive call do not appear. Entries that show only a call come without a potency. Activity calls are given as the source filed them. Unless noted, calls come from the whole dose curve; as a rule, active = well fitted curve in the direction sought with a large enough effect; inconclusive = small, poorly fitted or top-dose-only effect, or another doubt; inactive = no such curve, though single readings can be large; an effect the other way counts as inactive or inconclusive.
# Experiments:
# [1] = qHTS assay for measurement of the activity of small molecule inhibitors on Zika virus induced Caspase-3 activity in human iPSC derived neural progenitor cells (hNPCs) (AID 1224857); note: nearly all actives have a fitted effect of over 65% in size; note: potency is the fitted concentration of half-maximal effect
# Outline: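 In medium with heparin 2 ug/ml and cyclopamine 2 uM, hNPCs (350 cells/well) received compound for one hour and then Zika virus at 2 FFU/cell; caspase activity was measured by Caspase-Glo 3/7 luminescence 6 h post-infection.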
# [2] = qHTS assay for measurement of the activity of small molecule inhibitors on Zika virus induced Caspase-3 activity in human astrocytoma cells (AID 1224859)
# Outline: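 A cell-based luminescent caspase-3/7 assay used SNB-19 cells infected with ZIKV (2 FFU/cell) for 6 h following 1 h compound pretreatment.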
# [3] = qHTS assay for cell viability of HEK293 cells (AID 743288); conditions: ATP luminescence (CellTiter-Glo), 18 h; max response: stronger effect = lower value; note: nearly all actives have a fitted effect of over 50% in size
# Outline: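 Quantitative high-throughput screen: compounds were pinned onto parental HEK293 cells (2,000 per well) after a minimum 5 h settling at 37 C, incubated 18 h at 37 C, and intracellular ATP measured by luciferase luminescence.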
# [4] = qHTS assay for cell viability of the p53RE-bla HCT-116 cell line (AID 743292); note: nearly all actives have a fitted effect of over 55% in size
# Outline: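 CellSensor p53RE-bla HCT-116 cells, 4,000/well, preincubated 5 h at 37 C, then exposed to compounds in DMSO for 16 h at 37 C. Viability read as CellTiter-Glo luminescence (intracellular ATP) after 30 min at room temperature.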
# [5] = qHTS profiling of the MIPE4 collection as inhibitors of Plasmodium falciparum (3D7) proliferation (AID 743344; call rule not given here); conditions: P. falciparum 3D7 in erythrocytes, SYBR Green DNA fluorescence, 72 h; at 28.5 µM (top of the series)
# Outline: (§1)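 Parasite DNA was quantified by SYBR Green I fluorescence (ex 485, em 535 nm) after overnight lysis in saponin/Triton buffer at room temperature. Cultures at 0.3% parasitemia and 2.5% hematocrit were first exposed to compound for 72 h at 37 C; signals were normalised to artemisinin (0.29 uM) and vehicle wells.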
# [6] = qHTS profiling of the MIPE4 collection as inhibitors of Plasmodium falciparum (DD2) proliferation (AID 743345; call rule not given here); conditions: P. falciparum Dd2 in erythrocytes, SYBR Green DNA, 72 h; at 28.5 µM (top of the series)
# Outline: as §1
# [7] = qHTS profiling of the MIPE4 collection as inhibitors of Plasmodium falciparum (DD2) proliferation (Rep 2) (AID 743346; call rule not given here); conditions: P. falciparum Dd2 in erythrocytes, SYBR Green DNA, 72 h; at 28.5 µM (top of the series)
# Outline: as §1
# [8] = qHTS profiling of the MIPE4 collection as inhibitors of Plasmodium falciparum (HB3) proliferation (AID 743347; call rule not given here); conditions: P. falciparum HB3 in erythrocytes, SYBR Green DNA, 72 h; at 28.5 µM (top of the series)
# Outline: as §1
# [9] = qHTS assay to identify small molecule inhibitors of chordoma cells - UCH-1 (AID 1259355); note: nearly all actives have a fitted effect of over 55% in size
# Outline: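 800 cells/well, overnight attach; compounds pinned at 15 concs, then auranofin/camptothecin/doxorubicin/rubitecan/topotecan combo added; 48hr 37 C, 5% CO2; CellTiter-Glo, 30min RT, luminescence.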
# [10] = qHTS assay to identify small molecule inhibitors of chordoma cells - UCH-2 (AID 1259356)
# [11] = P-glycoprotein substrates identified in KB-3-1 adenocarcinoma cell line, qHTS therapeutic library screen (AID 1346986); note: nearly all actives have a fitted effect of over 60% in size
# Outline: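 Dose-response cytotoxicity, KB-3-1 vs P-gp-high KB-8-5-11, no colchicine in assay medium. Read: CellTiter-Glo at 72 h.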
# [12] = P-glycoprotein substrates identified in KB-8-5-11 adenocarcinoma cell line, qHTS therapeutic library screen (AID 1346987); note: nearly all actives have a fitted effect of over 65% in size
# Outline: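 Human cervical adenocarcinoma KB-8-5-11 cells, selected in colchicine to over-express P-gp and assayed without it, were exposed for 72 h to titrated compounds. An ATP-based luminescent viability signal gave AC50.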
compound,measurement,setting,value
OCC1O[C@H](O)C(Cl)C(O)C1O (stereo not given in full),Potency,[1],inactive
same,Potency,[2],inactive
NC[C@H]1O[C@@H](n2cnc3c(N)ncnc32)[C@H](O)[C@@H]1O,Potency,[1],inactive
same,Potency,[2],inactive
Clc1ccc(N2CCN(Cc3cc4ccccn4n3)CC2)cc1,Potency,[1],inactive
same,Potency,[2],inactive
CC1CN(S(=O)(=O)c2cccc3cnccc23)CCN1 (stereo not given),Potency,[1],inactive
same,Potency,[2],inactive
CN(C)CCC(c1ccc(Cl)cc1)c1ccccn1 (stereo not given),max response,[3],-8.98% (inactive)
same,Potency,[4],inactive
same,"parasite growth, % of DMSO control",[5],105%
same,"parasite growth remaining, % of DMSO control (lower = more inhibition)",[6],70.9%
same,"parasite growth, % of control (lower = inhibition)",[7],38.1%
same,"growth, % of control",[8],78.9%
same,Potency,[1],inactive
same,Potency,[2],inactive
Oc1ccccc1O,Potency,[4],inactive
same,Potency,[1],inactive
same,Potency,[2],inactive
NC(=O)C(c1ccccc1)(c1ccccc1)[C@@H]1CCN(CCc2ccc3c(c2)CCO3)C1,Potency,[1],inactive
same,Potency,[9],inactive
same,Potency,[10],inactive
Cn1ncc(S(=O)(=O)Cc2ccccc2)c(Br)c1=O,Potency,[1],inactive
same,Potency,[2],inactive
O=C(O)CNC(=O)C(CS)Cc1ccccc1 (stereo not given),Potency,[1],inactive
same,Potency,[2],inactive
CCCCCCCCCCCCCCCCCC(=O)OC(CC(=O)O)C[N+](C)(C)C (stereo not given),Potency,[1],inactive
same,Potency,[2],inactive
NCCCCC(=O)O,Potency,[1],inactive
same,Potency,[2],inactive
CC(C)NC[C@H](O)COc1cccc2[nH]ccc12,Potency,[1],inactive
same,Potency,[2],inactive
Fc1ccc(C(OCCCc2cnc[nH]2)c2ccc(F)cc2)cc1,Potency,[1],inactive
same,Potency,[2],inactive
CCCCCCCCc1ccc(-c2ccc(C(=O)O)cc2)cc1,Potency,[1],inactive
same,Potency,[2],inactive
Oc1c(Br)cc(Br)c2cccnc12,Potency,[1],inactive
same,Potency,[9],inactive
CC(C)(C=O)Cc1cc(C(C)(C)C)c(O)c(C(C)(C)C)c1,Potency,[1],inactive
same,Potency,[2],inactive
O=C(CCCCCN1CCN(c2ccccc2-c2ccccc2)CC1)NC1CCCc2ccccc21 (stereo not given),Potency,[1],inactive
same,Potency,[2],inactive
COc1cc(OC)c(/C=C2/C(=O)Nc3ccccc32)c(OC)c1,Potency,[1],inactive
same,Potency,[2],inactive
N#C/C(=C\c1ccc(-c2cc(Cl)ccc2Cl)o1)C(=O)Nc1cccc2ncccc12,Potency,[1],inactive
same,Potency,[2],inactive
O=C(O)CC1CCCc2ccccc2C1O (stereo not given),Potency,[1],inactive
same,Potency,[2],inactive
O=C(Nc1ccccc1)c1cc([N+](=O)[O-])ccc1Cl,max response,[3],-11.7% (inactive)
same,Potency,[4],inactive
same,Potency,[1],inactive
same,Potency,[2],inactive
CCCN(CC1CC1)c1nc(C)nc(Nc2c(Cl)cc(Cl)cc2Cl)c1Cl,Potency,[1],inactive
same,Potency,[2],inactive
O=S(=O)(c1cccc2c(I)cccc12)N1CCCNCC1,Potency,[1],inactive
same,Potency,[2],inactive
C=C[C@H]1CN2CC[C@@H]1C[C@@H]2[C@@H](O)c1ccnc2ccc(OC)cc12,Potency,[1],inactive
same,Potency,[2],inactive
COc1cc2c(CCNC(C)=O)c[nH]c2cc1Cl,Potency,[1],inactive
same,Potency,[2],inactive
O=C(c1ccc(Cl)cc1)N1CCN(c2ccc([N+](=O)[O-])c3ncccc23)CC1,Potency,[1],inactive
same,Potency,[2],inactive
CCCCCCCC/C=C\CCCCCCCC(=O)NCCO,Potency,[1],inactive
same,Potency,[2],inactive
S=C(S)OC1CC2CC1C1CCCC21 (stereo not given),Potency,[1],inactive
same,Potency,[2],inactive
CN(C)c1nc(N)c(C(=O)N=C(N)N)nc1Cl,Potency,[1],inactive
same,Potency,[2],inactive
CC1(C)CCC=[N+]1[O-],Potency,[1],inactive
same,Potency,[2],inactive
c1cnc2c(c1)ccc1cccnc12,Potency,[4],inactive
same,Potency,[1],inactive
same,Potency,[2],inactive
Cc1cc2c(cc1Cl)N(C(=O)Nc1ccc(Oc3cccnc3C)nc1)CC2,Potency,[1],inactive
same,Potency,[2],inactive
NO,Potency,[1],inactive
same,Potency,[2],inactive
O=c1[nH]c2ccccc2n1CCCN1CCN(C(c2ccccc2)c2ccccc2)CC1,Potency,[1],inactive
same,Potency,[9],inactive
same,Potency,[10],inactive
COc1cccc(C(=O)NCCN2CCN(c3ccc(Cl)cc3)CC2)c1,Potency,[1],inactive
same,Potency,[2],inactive
Clc1ccc(N2CCN(Cc3c[nH]c4ncccc34)CC2)cc1,Potency,[1],inactive
same,Potency,[2],inactive
CC1(C)S[C@@H]2[C@H](NC(=O)[C@H](N)c3ccccc3)C(=O)N2[C@H]1C(=O)O,max response,[3],1.44% (inactive)
same,Potency,[4],inactive
same,Potency,[1],inactive
O=c1cc(-c2ccccc2)oc2ccccc12,max response,[3],-12.4% (inactive) and -11.5% (inactive)
same,Potency,[4],inactive
same,Potency,[1],35.5 µM (active)
CN1C2CC(OC(=O)[C@H](CO)c3ccccc3)CC1C1OC12 (stereo not given in full),Potency,[2],inactive
CCNc1nc2c(ncn2[C@H]2C[C@H](O)[C@@H](CO)O2)c(=O)[nH]1,Potency,[1],inactive
same,Potency,[11],inactive
same,Potency,[12],inactive
CN=c1nc(-c2ccccc2)n(-c2ccccc2)s1,Potency,[2],inactive
CC(COc1ccc(/C=C/c2ccccc2)cc1)[N+](C)(C)C (stereo not given),Potency,[2],inactive
Oc1cc(O)cc(/C=C/c2ccc(O)c(O)c2)c1,Potency,[1],7.94 µM (active)
same,Potency,[11],inactive
O=[N+]([O-])c1ccc(CNc2nc(NCc3cccc(C(F)(F)F)c3)nc3nc[nH]c23)cc1,Potency,[1],inactive
same,Potency,[11],inactive
same,Potency,[12],inactive
Cc1c(N)c(=O)n(-c2ccccc2)n1C,Potency,[1],inactive
same,Potency,[12],inactive
NC(CCCP(=O)(O)O)C(=O)O (stereo not given),Potency,[2],inactive
C/C(=N\O)c1ccc(OCC(=O)N2CCCCC2)cc1,Potency,[1],15.8 µM (active)
same,Potency,[11],inactive
Nc1nc2ccc([N+](=O)[O-])cc2s1,max response,[3],6.78% (inactive)
same,Potency,[4],inactive
same,Potency,[1],10 µM (active)
NCCSSCCN,Potency,[2],inactive
